High-throughput results (PubChem BioAssay)
Rows were chosen to be rich in hits. Some 21% of all compounds tested hit in one or more screens of this group.
Pf growth 48h – Primary qHTS for delayed death inhibitors of the malarial parasite plastid, 48 hour incubation; AID 504832, 2011; actives 5.9% (n = 310,000); P. falciparum luciferase growth in erythrocytes, 48 h; Potency, µM (highest dose often 28.7 µM), most hits filed as inhibitors; active = well fitted inhibition curve with a large enough effect; inconclusive = small, poorly fitted or top-dose-only effect, or another doubt; inactive = no such curve, though single readings can be large or run the other way
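Read-out is firefly luciferase luminescence from an integrated reporter in P. falciparum, so falling signal marks reduced parasite growth. Infected erythrocytes were at 2% hematocrit and 0.1% parasitemia (final) in Albumax-supplemented RPMI 1640.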
CHX counter – Cycloheximide Counterscreen for Small Molecule Inhibitors of Shiga Toxin. cell reporter, cycloheximide protein synthesis inhibition counterscreen. max response, %. actives 12% (n = 300,000); in the data active = max response mostly above about 13%, no sharp cut-off; inactive = mostly below about 14%; also: read at 38.3 µM for the half of the compounds with a filed dose
SARS PLpro yeast – qHTS of Yeast-based Assay for SARS-CoV PLP; S. cerevisiae expressing SARS-CoV PLpro, growth rescue; Potency, µM (top dose mostly 32.9 µM), actives largely listed as activators; actives 0.19% (n = 330,000); also: nearly all actives have a fitted effect of over 55% in size
Shiga inhibitor – A qHTS for Small Molecule Inhibitors of Shiga Toxin; Vero cells, Shiga toxin protein synthesis inhibition reporter; inhibition, % at 38.7 µM; actives 9.2% (n = 290,000); in the data active = inhibition mostly above about 28%, no sharp cut-off; inactive = mostly below about 43%
Pf growth 96h – Primary qHTS for delayed death inhibitors of the malarial parasite plastid, 96 hour incubation; Potency, µM (series often up to 28.7 µM), most hits filed as inhibitors; AID 504834, 2011; P. falciparum luciferase reporter growth, 96 h; actives 6.9% (n = 320,000); active = well fitted inhibition curve with a large enough effect; inconclusive = small, poorly fitted or top-dose-only effect, or another doubt; inactive = no such curve, though single readings can be large or run the other way
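Readout is luminescence from an integrated firefly luciferase in P. falciparum. Red cells, 2% hematocrit and 0.05% parasitemia final, were cultured with compound through two parasite generations (96 hours) at 37 C, 5% CO2.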
NS1 inh – qHTS Assay for Inhibitors of Influenza NS1 Protein Function; Potency, µM (doses to about 46.1 µM); actives 0.4% (n = 270,000); AID 2326, 2010; also: actives are rising curves; nearly all actives have a fitted effect of over 50% in size
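OD600 was taken as the measure of yeast growth restored by compound in an NS1-expressing S. cerevisiae strain. Cells had been washed out of glucose medium and diluted 1:100 into galactose -URA medium, pH 6.0.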
Hits are given with their value; – = inactive; ? = inconclusive; · = no result shown. Unless noted, calls follow the shape of the full dose curve.

SMILES	Pf growth 48h	CHX counter	SARS PLpro yeast	Shiga inhibitor	Pf growth 96h	NS1 inh
CCCC(=O)N1CCN(c2ccc(NC(=O)c3cc4ccccc4o3)cc2Cl)CC1	1.47µM	–	–	–	–	–
CCN(CC)c1ccc(NC(=O)Nc2ccccc2)cc1	?	48.1	–	58.5	–	–
Cc1cc(C)c(C#N)c(Nc2ccccc2)n1	–	–	–	–	?	–
O=C(NCCCC(=O)N1CCCCC1)c1ccc(Cl)cc1	–	–	–	–	–	–
CCOC(=O)c1cnc(-c2ccccc2)nc1N	–	57	–	126	–	–
O=S(=O)(Nc1ccc(Br)cn1)c1ccc(Cl)s1	–	–	–	–	–	–
CCc1ccc2c(c1)c1nnc(NN)nc1n2C	11.7µM	–	–	–	?	–
CCCCOc1ccccc1NC(=O)CC1SC(=NCC)N(CC)C1=O (configuration not stated)	–	–	–	–	–	–
Nc1nc(Cl)nc2c1ncn2[C@@H]1O[C@H](CO)[C@H](O)[C@H]1O	·	·	·	·	·	–
CCOc1ccc(C(=O)NCC(=O)Nc2ccc3c(c2)OCO3)cc1OCC	?	·	–	·	–	·
COc1ccc(C(=O)O/N=C(\N)c2ccccc2)cc1	–	–	–	–	–	–
CN(C)c1oc(COc2ccccc2F)nc1C#N	–	29.2	–	59.0	–	–
COC(=O)[C@]1(C)N[C@H](CN(C)C(=O)c2ccc(C)cc2)[C@@H]2C(=O)N(C)C(=O)[C@@H]21	·	·	–	·	·	·
COc1ccc(/C=C(/NC(=O)c2ccccc2)C(=O)N2CCCCC2)cc1OC	?	–	–	–	?	–
CC(C)CC(=O)Nc1nc(-c2ccc(S(=O)(=O)N3CCOCC3)cc2)cs1	?	–	–	–	?	–
Cc1oc(-c2ccc(Cl)cc2)nc1CS(=O)CC(=O)NCCCN1CCN(Cc2ccccc2)CC1 (configuration not stated)	?	–	–	–	9.3µM	–
CC1=CC(C)(C)N(C(=O)CSc2nnc(C)s2)c2ccc(C)cc21	–	–	–	–	?	–
CCC(=O)N1CCCN(S(=O)(=O)c2ccc(C)cc2)C1c1ccc(OC)cc1 (configuration not stated)	13µM	–	–	–	–	–
COc1ccc(OC)c(NC(=O)Nc2nnc(N3CCC(C)CC3)s2)c1	–	–	–	–	?	–
COC(=O)c1ccccc1NC(=O)C(C)n1nc(C)c2c(C)n(-c3ccccc3)nc2c1=O (configuration not stated)	?	–	–	–	9.28µM	–
Cn1c(CN2CCCC2)nc2cc(NC(=O)Nc3ccccc3)ccc21	–	17.7	–	–	·	–
Oc1ccccc1-c1ccn[nH]1	·	·	–	·	·	·
N#CCC(=O)N/N=C/c1c(-c2ccccc2)n(-c2ccccc2)c2ccccc12	9.3µM	–	–	–	?	–
COc1ccc(CCN(C)C(=O)c2ccc(S(=O)(=O)NCc3ccco3)cc2)cc1OC	–	55	–	81	–	–
COc1cccc(C2C(C#N)=C(N)OC(C(C)(C)C)=C2C#N)c1 (configuration not stated)	–	–	–	–	?	–
COc1ccc(C(=O)N2CC(c3ccccc3)CC2=O)cc1 (configuration not stated)	–	44	–	63	–	–
O=C(NCc1ccncc1)Nc1cccc(Cl)c1	–	15.8	–	–	·	–
